Experimental findings from PubChem BioAssay (EPA / NIEHS) are described below.

Results filed as inconclusive are left out. Active and inactive are the calls of the source. Rule for the calls, unless noted: active = hit-call score of the fitted dose curve at least 0.9, where 1 is the maximum; inactive = score below 0.9.

Experiment [1] is described as follows: TAMU_PeakParms_SingleDonor1434_Chronotropy: Texas A&M University (TAMU) 1.5-hr Human Induced Pluripotent Stem Cell (iPSC)-derived Cardiomyocytes Calcium (Ca+2) Flux Assay for Cardiotoxicity: Chronotropy (changes in peak frequency) (AID 2284217). The note with it: actives raise or lower the signal. The procedure, abridged:
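Beat frequency of single-donor iPSC cardiomyocytes was recorded through a calcium-sensitive dye 1.5 hours after exposure to four concentrations up to 100 uM. An EC05 point of departure was derived.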

Experiment [2] is described as follows: IUF_NPC1_viability_72hr: Viability Assessment at 72 hours in the Leibniz Research Institute for Environmental Medicine (IUF) Neural Progenitor Cell Proliferation Assay (NPC1) (AID 2284209). The procedure, abridged:
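Three-day continuous exposure of human neural progenitor spheres under EGF/FGF-driven proliferation; cell viability scored by alamar blue signal versus DMSO.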

The nature of experiment [3]: CCTE_Mundy_HCI_Cortical_Synap_Neur_Matur_NeuriteSpotCountPerNeuriteLength: CCTE's Synaptogenesis and Neurite Maturation Assay in rat cortical cells for Neurite Spot Count per Neurite Length, Mundy Lab (AID 2284210). The method, boiled down:
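Synaptophysin spots per unit neurite length, measured by automated imaging of MAP2/synaptophysin/Hoechst-stained neurons. Cultures from rat cortex received chemical at DIV 7 with media change through DIV 12; glial growth arrested by AraC at DIV 5; DMSO baseline.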

Experiment [4] can be described thus: CCTE_Mundy_HCI_Cortical_Synap_Neur_Matur_BPCount: CCTE's Synaptogenesis and Neurite Maturation Assay in rat cortical cells for Branch Point Count, Mundy Lab (AID 2284211). The method, boiled down: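 In this multiplexed morphology assay, cortical cells from rat receive chemicals at DIV 7 and are fixed at DIV 12, then immunostained and imaged; branch points are counted, with DMSO as baseline.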

A short description of experiment [5]: CCTE_Mundy_HCI_Cortical_NOG_NeuriteLength: CCTE's Neurite Outgrowth Assay in rat cortical cells for Neurite Length, Mundy Lab (AID 2284213).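 For AC50: neurites imaged about 48 to 50 h after chemical exposure began.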 The method, boiled down: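 First, rat primary cortical cells were plated and, 2 h later, given test chemical as a 1/10 dilution. Finally, βIII-tubulin immunostaining enabled automated imaging of neurite length.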
The nature of experiment [6]: CCTE_Mundy_HCI_Cortical_Synap_Neur_Matur_NeuriteLength: CCTE's Synaptogenesis and Neurite Maturation Assay in rat cortical cells for Neurite Length, Mundy Lab (AID 2284214). The method, boiled down:
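DMSO-normalised neurite length, from high-content imaging of anti-MAP2-stained rat cortical cells fixed at DIV 12. Glia were suppressed with AraC (DIV 5) before chemical exposure from DIV 7.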

Experiment [7] in a line: CCTE_Mundy_HCI_Cortical_Synap_Neur_Matur_NeuriteSpotCountPerNeuron: CCTE's Synaptogenesis and Neurite Maturation Assay in rat cortical cells for Neurite Spot Count per Neuron Count, Mundy Lab (AID 2284215). The procedure, abridged:
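High-content imaging counts synaptophysin puncta along MAP2-labelled neurites per neuron after chemical exposure of rat cortical cells from DIV 7 to termination at DIV 12 (AraC added DIV 5). Loss of signal relative to DMSO.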

Experiment [8] in a line: CCTE_Mundy_HCI_Cortical_Synap_Neur_Matur_SynapseCount: CCTE's Synaptogenesis and Neurite Maturation Assay in rat cortical cells for Synapse Count, Mundy Lab (AID 2284218). The procedure, abridged: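 Endpoint: synapses/neuron by HCI (synaptophysin puncta on MAP2-labelled neurites, Hoechst nuclei). Rat primary cortical cells, AraC DIV 5, dosed DIV 7, fixed DIV 12; DMSO negative control.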

Experiment [9] in a line: CCTE_Mundy_HCI_Cortical_Synap_Neur_Matur_NeuriteCount: CCTE's Synaptogenesis and Neurite Maturation Assay in rat cortical cells for Neurite Count, Mundy Lab (AID 2284222).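 Note: exposure from day 7 to day 12 in vitro with readout at day 12.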 The method, boiled down: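 Chemical exposure runs DIV 7–12 in rat cortical cultures, glia suppressed by AraC at DIV 5; measurement is at DIV 12. Imaging-derived neurite counts are fitted against DMSO baseline.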

Experiment [10] in a line: CCTE_Mundy_HCI_Cortical_Synap_Neur_Matur_CellBodySpotCount: CCTE's Synaptogenesis and Neurite Maturation Assay in rat cortical cells for Cell Body Spot Count, Mundy Lab (AID 2284223). The method, boiled down: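 High-content imaging counts synaptophysin puncta on neuronal cell bodies per neuron after MAP2/synaptophysin immunostaining. Rat primary cortical cells, glia arrested with AraC at DIV 5, were exposed DIV 7–12; signal decrease measured against DMSO.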

Experiment [11] can be described thus: CCTE_Mundy_HCI_hNP1_Pro_ResponderAvgInten: CCTE's Proliferation Assay in human neuroprogenitor cells, Mundy Lab (AID 2284224; active = hit-call score of the fitted dose curve at least 0.9, where 1 is the maximum). The procedure, abridged: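 Proliferation was scored as BrdU labelling intensity in human neural progenitors derived from WA09 embryonic cells, measured 26.25 hours after chemical dosing. Activity was fitted relative to DMSO.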
Experiment [12] in a line: CCTE_Mundy_HCI_hN2_NOG_NeuriteCount: CCTE's Neurite Outgrowth Assay in human hN2 cells for Neurite Count, Mundy Lab (AID 2284219; active = hit-call score of the fitted dose curve at least 0.9, where 1 is the maximum). The procedure, abridged:
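In this morphology assay, hNP1-derived neurons received test chemical 2 h post-plating and were fixed two days later in warm paraformaldehyde/sucrose containing Hoechst 33342. Neurites, labelled by rabbit anti-βIII-tubulin (1:800) and Alexa Fluor-488 (1:500), were counted automatically.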

A short description of experiment [13]: CCTE_Mundy_HCI_hN2_NOG_NeuriteLength: CCTE's Neurite Outgrowth Assay in human hN2 cells for Neurite Length, Mundy Lab (AID 2284220; active = hit-call score of the fitted dose curve at least 0.9, where 1 is the maximum). The method, boiled down: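 Plate hNP1-derived neurons, then add chemical 2 h later as a 1/10 dilution. Stain with anti-βIII-tubulin then Alexa Fluor-488 secondary, and image automatically to measure neurite length.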
The nature of experiment [14]: CCTE_Mundy_HCI_hN2_NOG_NeuronCount: CCTE's Neurite Outgrowth Assay in human hN2 cells for Neuron Count, Mundy Lab (AID 2284221; active = hit-call score of the fitted dose curve at least 0.9, where 1 is the maximum). The procedure, abridged: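 Read-out is the number of betaIII-tubulin-positive neurons imaged by automated high-content analysis, with DMSO as negative control.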

For `Clc1ccc(C(c2ccc(Cl)cc2)C(Cl)(Cl)Cl)cc1`, the result in experiment [1] was inactive.

One may read the AC50 as the concentration at which the activity in the assay is half-maximal. Take `COC(=O)Nc1nc2ccccc2[nH]1`: the outcome in experiment [2], in experiment [3], in experiment [7], in experiment [8], in experiment [9] and in [10] was inactive. Besides, the result in experiment [11] was inactive. The AC50 in experiment [4] is 4140 nM (active); in [5] it was 12500 nM (active); in experiment [6], 4050 nM (active).

Consider `COP(=S)(OC)SCN1C(=O)c2ccccc2C1=O`, for which the compound was called inactive in [2], in experiment [3], in experiment [4], in experiment [5], in experiment [6] and in experiment [7]. Besides, the compound was classed as inactive in [8], in [9], in experiment [10] and in experiment [11]. Further, the AC50 was 33500 nM (active) in [12], 31100 nM (active) in [13] and 23100 nM (active) in experiment [14].

`O=P(OCCCl)(OCCCl)OCCCl`: the call in experiment [2] and in experiment [1] was inactive.

As to `OCCOCCO`, the compound was called inactive in experiment [2], in experiment [3], in [4], in experiment [5], in experiment [6] and in experiment [7]. Besides, the outcome in experiment [8], in [12], in experiment [13], in experiment [14], in experiment [9] and in experiment [10] was inactive. For the same compound, the compound was classed as inactive in experiment [11].

For `CCCCOC(=O)c1ccccc1C(=O)OCc1ccccc1`, the compound was classed as inactive in experiment [2], in experiment [3], in [5], in experiment [6], in [7] and in experiment [8]. The compound was classed as inactive in experiment [9], in experiment [10] and in [11]. Further, the AC50 in experiment [4] is 10000 nM (active).

For `CN(C)[C@@H]1C(=O)C(C(N)=O)=C(O)[C@@]2(O)C(=O)C3=C(O)c4c(O)cccc4[C@@](C)(O)[C@H]3C[C@@H]12`, the call in [3], in experiment [5], in [6], in experiment [7], in experiment [8] and in experiment [9] was inactive. For the same compound, the compound was classed as inactive in experiment [10]. Moreover, the AC50 in experiment [4] was 474 nM (active).

Regarding `CCC[CH2][Sn]([Cl])([CH2]CCC)[CH2]CCC`, the AC50 is 535 nM (active) in [2]; 37.5 nM (active) in experiment [3]; 48.1 nM (active) in experiment [4]; 88.2 nM (active) in [5]; 46.8 nM (active) in experiment [6]; 37 nM (active) in [7]. Besides, the AC50 in [8] was 56.9 nM (active); in [10] it was 102 nM (active); in experiment [11], 188 nM (active). In experiment [9], the result was inactive.

For `ClC1=C(Cl)[C@]2(Cl)[C@H]3[C@H]([C@@H]4C=C[C@H]3C4)[C@@]1(Cl)C2(Cl)Cl`, in experiment [1], the result was inactive.

Consider `C1=Cc2cccc3cccc1c23`, for which, in [1], the AC50 was 50000 nM (active).
